Shiga toxin inh: inhibitors of Shiga toxin in Vero cells. hit rate 9.2% among 290,000. inhibition, % at 38.7 µM. Vero cells, Shiga toxin protein synthesis inhibition reporter. AID 2315; in the data active = inhibition mostly above about 28%, no sharp cut-off; inactive = mostly below about 43%; also: 0% is about no effect
FBPA Giardia inh: Giardia lamblia aldolase inhibition; A8B2U2; purified Giardia FBPA; Potency, µM (top dose mostly 59.6 µM), inactives show at the top dose activity, negative = inhibition, hits mostly inhibitors; hit rate 0.71% among 290,000; AID 2451; also: potency is read from the fitted curve at half-maximal effect; % is scaled to controls: 0 for no effect and ±100 for the full control effect; nearly all actives have a fitted effect of over 55% in size
Target sequence (A8B2U2 whole entry, looked up): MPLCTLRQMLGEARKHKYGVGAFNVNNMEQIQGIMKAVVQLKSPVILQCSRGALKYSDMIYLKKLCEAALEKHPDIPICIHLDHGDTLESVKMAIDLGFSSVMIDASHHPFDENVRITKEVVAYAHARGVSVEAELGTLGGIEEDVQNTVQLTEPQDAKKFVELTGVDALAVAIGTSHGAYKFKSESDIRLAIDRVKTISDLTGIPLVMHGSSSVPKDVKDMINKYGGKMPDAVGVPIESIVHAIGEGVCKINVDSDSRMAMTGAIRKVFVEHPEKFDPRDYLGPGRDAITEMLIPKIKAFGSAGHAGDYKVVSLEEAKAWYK
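40 nM FBPA preincubated 10 min at RT with compound (up to 57.5 uM final), then substrate plus GAPDH/TPI/NAD/arsenate coupling and diaphorase/resazurin added. Fluorescence read after 20 min at RT, 525/598 nm.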
CHX counter: counter-screen for Shiga toxin inhibitors: cycloheximide protein synthesis inhibition; cell reporter, cycloheximide protein synthesis inhibition counterscreen; max response, %; hit rate 12% among 300,000; in the data active = max response mostly above about 13%, no sharp cut-off; inactive = mostly below about 14%; also: read at 38.3 µM for the half of the compounds with a filed dose; 0% is about no effect
Sm TGR block: inhibitors of Schistosoma mansoni thioredoxin glutathione reductase | Q962Y6 | purified TGR, DTNB reduction, TNB absorbance 405 nm | Potency, µM (top dose mostly 114 µM), without a hit: at the highest dose activity change, negative = inhibition, most hits filed as inhibitors | hit rate 3% among 360,000 | AID 485364; also: potency is read from the fitted curve at half-maximal effect; % is scaled to controls: 0 for no effect and ±100 for the full control effect; nearly all actives have a fitted effect of over 60% in size
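First, TGR (20 nM dispensed) and NADPH were mixed with compound. Second, a 15 min room-temperature incubation followed. Third, further NADPH and then DTNB were added to start the reaction. Finally, TNB absorbance was monitored kinetically.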
TbPYK inhibitor: blocks Trypanosoma brucei pyruvate kinase; TbPYK enzyme, Kinase-Glo Plus ATP luminescence, 45 min; Potency, µM (highest dose often 76.8 µM), inactives show at the highest dose activity, negative = inhibition, usual class: inhibitors; hit rate 0.12% among 410,000; AID 624173; also: potency is read from the fitted curve at half-maximal effect; % is scaled to controls: 0 for no effect and ±100 for the full control effect; nearly all actives have a fitted effect of over 50% in size
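Enzyme and substrate buffer are dispensed first and compound is pin-transferred. ADP at 130 uM final then starts the reaction, which runs 45 min at room temperature. Detection reagent is added for 10 min before luminescence is imaged.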
LmPK inh: LmPK (Leishmania mexicana) enzyme inhibition | purified LmPK, Kinase-Glo ATP luminescence, 1 h | Potency, µM (doses to about 57.5 µM), for inactives: at the top dose activity change, negative = inhibition, actives largely listed as inhibitors | hit rate 0.37% among 290,000 | AID 1721; also: potency is read from the fitted curve at half-maximal effect; % is scaled to controls: 0 for no effect and ±100 for the full control effect
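Purified LmPK (0.1 nM) converted ADP (0.1 mM) to ATP with PEP (0.5 mM) in imidazole buffer pH 7.2 with KCl and MgCl2, 1 h at room temperature. ATP was read by Kinase-Glo luminescence; data normalized to uninhibited and no-enzyme controls.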
* marks the source's active call; other numbers are inactive results; ? = inconclusive; nt = not tested or not shown; + = active, no number; [ ] = dose if it differs, or a comment. Many of the other results were omitted from the sample, so hits are more common in it than they were. Unless noted, calls follow the shape of the dose curve; as a rule, active = well fitted curve in the direction sought with a large enough effect; inconclusive = small, poorly fitted or top-dose-only effect, or another doubt; inactive = no such curve, though single readings can be large; an effect the other way counts as inactive or inconclusive.

SMILES	Shiga toxin inh	FBPA Giardia inh	CHX counter	Sm TGR block	TbPYK inhibitor	LmPK inh
CC(=O)Nc1ccc2nc(-c3ccccn3)[nH]c2c1	74.3*	?	45.6*	-0.8%	-4.4%	-24.9%
COc1ccc(CCNc2ncnc3c2c(-c2ccccc2)cn3-c2ccc(F)cc2)cc1OC	nt	nt	nt	-1.0%	4.8%	nt
CS(=O)(=O)Oc1ccc2c(c1)O/C(=C\c1cccc([N+](=O)[O-])c1)C2=O	29.0	-7.4%	4.2	-10.9%	2.5%	1.9%
CCOC(=O)c1nc2ccccc2c(=O)[nH]1	54.3*	-7.2%	36.6*	14.0%	-1.9%	-0.8%
O=C(CSc1ccc2ccccc2n1)c1ccccc1	90.1*	-6.6%	52.7*	0.3%	-2.3%	0.3%
CCCCn1c(-c2sccc2C)n[nH]c1=S	-9.5	-14.6%	-2.8	3.5%	?	31.6µM*
Cn1nc(-c2ccc(S(N)(=O)=O)s2)cc1C(F)(F)F	16.4	4.1%	-2.2	3.5%	7.7%	5.0%
COc1ccc(C2=N[C@@H](C(C)C)CO2)cc1	+	-0.6%[136 µM]	63.8*	nt	nt	nt
CC(=O)N1CCc2c(sc3c2c(=O)n(CCc2ccccc2)c(=O)n3Cc2ccc(Cl)cc2)C1	nt	nt	nt	-4.0%	2.3%	nt
COc1ccc(CNC(=O)CC(c2ccc(OC)c(OC)c2)N2Cc3ccccc3C2=O)cc1 (configuration not stated)	nt	nt	nt	-11.6%	4.5%	nt
N#C/C(=C\c1c(N2CCN(c3ccccc3)CC2)nc2ccccn2c1=O)S(=O)(=O)c1ccccc1	-8.6	-3.1%	-4.5	-1.3%	11.4%	10.6%
Cc1cccc(C)c1OCc1cc(C(=O)N2CC3C[C@@H]4CC2C[C@H](C3)C4)no1	96.4*	nt	65.4*	0.6%	1.8%	-8.1%
CCOc1ccc(CCNC(=O)CN(C)S(=O)(=O)c2cccs2)cc1OCC	nt	nt	nt	-3.3%	-8.0%	nt
CCN(CC)C(=O)c1cc2c(=O)n3cccc(C)c3nc2s1	41.6	6.1%	26.5*	3.6%	-5.5%	-2.6%
Cc1csc(=Nc2c(C)n(C)n(-c3ccccc3)c2=O)n1Cc1ccccc1	22.5	2.0%	2.4	2.2%	1.6%	-0.9%
C/C=C(\C)C(=O)N[C@@H](C)CN1C2=NC[C@H](C(C)C)N2C[C@H]1Cc1ccc(OC)cc1	-9.7	-1.7%	-4.1	5.62µM*	-0.1%	2.1%
CC(=O)c1cccc(NC(=O)COC(=O)c2ccc(S(C)(=O)=O)c([N+](=O)[O-])c2)c1	-5.6	0.5%	5.3	3.16µM*	-1.3%	2.8%
Brc1ccc(-c2cn3cccnc3n2)cc1	75.2*	-5.5%	35.2*	-3.7%	-9.6%	-0.4%
C/C(=C\C(=S)Nc1ccccc1)Nc1ccccc1	-10.3	?	-6.4	-10.4%	-7.7%	-0.8%
NC(N)=NC(N)=Nc1cccc2ccccc12	-11.0	-29.0%	-1.0	5.9%	1.1%	-1.2%
O=C1CN(C(=O)COc2ccc(F)cc2Br)c2ccccc2N1	36.0*	-3.5%	15.0	nt	1.1%	0.2%
CC(=O)Nc1ccc(C(C#N)=Cc2ccc(N(C)CCC#N)cc2)cc1	nt	nt	nt	nt	4.8%	nt
CC(=O)N1CCN(c2ccc(NC(=O)c3cccc(F)c3)cc2)CC1	nt	nt	nt	nt	-0.8%	nt
O=C1c2cccc3c([N+](=O)[O-])ccc(c23)C(=O)N1c1nccs1	-13.3	-15.4%	-1.2	1.78µM*	-11.5%	-0.9%
CCOc1cc(/C=C2/NC(=O)N(Cc3ccccc3F)C2=O)ccc1O	15.0	-4.4%	1.1	?	1.6%	3.4%
CCN(CC)C(=O)COCc1cc(-c2ccc3c(c2)OCO3)on1	42.2	2.9%	20.7*	-5.8%	2.0%	-1.2%
Cc1cc(-c2ccc(S(=O)(=O)Nc3cccc(Cl)c3C)cc2)on1	nt	nt	nt	3.3%	-2.0%	nt
O=C(/C=C/NNC(=O)c1cccc(Br)c1)c1cccc(Br)c1	49.9	7.3%	1.9	-8.9%	-5.5%	6.8%
Cc1cc(-c2nnc(-c3cccc(C(F)(F)F)c3)o2)no1	76.6*	4.5%	43.8*	8.5%	0.4%	-2.0%
Cc1noc(C)c1C(=O)OCC(=O)Nc1ccccc1SCC#N	nt	nt	nt	-5.1%	-4.6%	nt
